USP30 inh = blocks human USP30 ubiquitin-rhodamine cleavage; inhibition, % at 25 µM; purified USP30, Ub-rhodamine cleavage fluorescence; hit rate 5.3% among 47,000
USP28 inh = blocks human USP28 ubiquitin-rhodamine cleavage; purified USP28, Ub-rhodamine cleavage fluorescence, 30 min; AID 1645857; Q96RU2; hit rate 3% among 47,000; inhibition, % at 25 µM
OTUD3 block = human OTUD3 deubiquitinase inhibition | Q5T2D3 | inhibition, % at 25 µM | hit rate 0.7% among 47,000 | purified OTUD3, Ub-rhodamine fluorescence, 2 h | AID 1645858
Target sequence (Q5T2D3 whole entry, looked up): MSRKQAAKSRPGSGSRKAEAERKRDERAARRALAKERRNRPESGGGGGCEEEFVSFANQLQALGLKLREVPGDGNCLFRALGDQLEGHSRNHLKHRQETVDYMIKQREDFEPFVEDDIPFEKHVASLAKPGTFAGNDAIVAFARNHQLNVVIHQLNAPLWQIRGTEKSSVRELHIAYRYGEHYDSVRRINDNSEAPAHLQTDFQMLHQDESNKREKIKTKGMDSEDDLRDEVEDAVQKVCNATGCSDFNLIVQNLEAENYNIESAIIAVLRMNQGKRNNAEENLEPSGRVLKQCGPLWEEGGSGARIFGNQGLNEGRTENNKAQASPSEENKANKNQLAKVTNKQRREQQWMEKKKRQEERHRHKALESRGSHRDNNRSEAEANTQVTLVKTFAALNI
USP17 inh = inhibitors of human USP17 deubiquitinase. hit rate 6.5% among 47,000. A8MUK1. purified USP17, Ub-rhodamine cleavage fluorescence, 3 h. inhibition, % at 50 µM
Numbers stand for hits; 0 = inactive; - = no result given. In the library only some 12% were active in any assay of this set; here they are far more common. No stated cut-off is given here; in the data, active means inhibition above about 30%; inactive means the rest.

SMILES	USP30 inh	USP28 inh	OTUD3 block	USP17 inh
COc1cc2c(c3oc4cccc(O)c4c(=O)c13)C1C=COC1O2 (configuration not stated)	0	50	0	54
c1ccc(CCN2CCc3nc4cccnc4cc3C2)nc1	0	0	0	0
Cn1cc(NC(=O)c2cc(NC(=O)CN=C(N)N)cn2C)cc1C(=O)NCCC(=N)N	0	0	0	0
CC1(C)CC(n2[nH]c(=O)c3c2NC(=O)CSC3c2ccc(OCc3ccccc3)cc2)CCO1 (configuration not stated)	53	0	0	0
CO[C@H]1/C=C/C=C\C=C\C[C@H](OC(=O)[C@@H](C)NC(=O)C2CCCCC2)[C@H](C)[C@@H](O)/C(C)=C\CCc2cc(O)cc(c2O)NC(=O)C1	0	0	0	33
COc1cccc2c1NC(=O)C21CCN(C(=O)Nc2cccc3ccccc23)CC1	0	0	0	92
O=C1CSC(c2ccc3c(c2)OCO3)c2c(n(C3CCCCCC3)[nH]c2=O)N1 (configuration not stated)	33	0	0	0
Cn1cc(C(=O)NCc2ccc3c(c2)OCO3)c2cccnc21	0	0	0	0
COCC(O)C1OC(=O)C(O)CC2C=CC3C4OC2(/C(C)=C\C1C)C3C(O)C(COC)C4OC(=O)c1ccc[nH]1 (configuration not stated)	38	0	0	0
O=C(COc1cccc(-n2cnnn2)c1)Nc1ccc(Cl)cc1C(=O)c1ccccc1	0	0	0	0
COc1ccc2c3c4n(c2c1)[C@H](C=C(C)C)OOC(C)(C)C[C@H]4N1C(=O)[C@H]2CCCN2C(=O)[C@@]1(O)[C@@H]3OCC=C(C)C	0	0	0	0
O=C(Nc1ccccc1)N1CCC2(CC1)C(=O)Nc1c(Oc3ccccc3)cccc12	0	0	0	0
COc1cc(C2SCC(=O)Nc3n[nH]c(C)c32)ccc1OCc1ccc(F)cc1 (configuration not stated)	0	0	0	0
CCN1CCC2(COCc3c(C)nc(-c4ccccc4)nc32)C1 (configuration not stated)	0	36	0	0
O=C1C=CC(O)C2C1CC13SSC4(CC5C(=O)C=CC(O)C5N4C1=O)C(=O)N23 (configuration not stated)	60	0	0	0
O=C(NCc1ccco1)c1cc2cccnc2n(Cc2ccccc2)c1=O	0	0	0	0
Fc1ccc(C2=NOC3CN(Cc4ccccn4)CC23)cc1 (configuration not stated)	0	0	0	0
Cc1nc(NCC2CC2)nc2c1COCC21CCN(CC2CC2)C1 (configuration not stated)	0	0	0	0
Cc1nn(Cc2ccccc2)c(Cl)c1C(=O)NC1CCCc2ccccc21 (configuration not stated)	35	31	0	56
O=C(NCC1CCC1)C1=NOC2(CCNC2)C1 (configuration not stated)	0	0	0	0
COc1ccc(C2SCC(=O)Nc3c2c(=O)[nH]n3C2CCCCCC2)cc1 (configuration not stated)	0	0	0	50
C/C=C1/CN2CC[C@]34C(=C(C(=O)OC)[C@H]1C[C@H]23)Nc1c(O)cccc14	0	0	0	37
CCOc1ccc(C2SCC(=O)Nc3c2c(=O)[nH]n3C2CCCCCC2)cc1 (configuration not stated)	0	0	0	0
Cc1cc(C)nc(-n2nc(C)c3c2NC(=O)CSC3c2ccc(F)cc2F)n1 (configuration not stated)	77	0	0	45
CN1CC[C@@H]2[C@H]1CCCCN2C(=O)COc1ccc(F)cc1	0	0	0	0
SMILES	USP30 inh	USP28 inh	OTUD3 block	USP17 inh
FC(F)(F)c1nc2ccccc2n1C1CCN(Cc2cccnc2)CC1	0	0	0	0
Cc1cc(C)nc(-n2nc(C)c3c2NC(=O)CSC3c2ccc(O)cc2)n1 (configuration not stated)	0	0	0	0
CC1=CC2O[C@@H]3C[C@H]4OC(=O)/C=C\CCC5(C(=O)CO)OCC/C(=C\C(=O)OCC2(CC1)[C@]4(C)C31CO1)C5O (some centres not stated)	0	0	0	0
CCN1C[C@H]2C[C@H](C(=O)NCc3cccnc3)[C@@H](C1)O2	0	0	0	0
O=C1CSC(c2ccc3c(c2)OCO3)c2c(-c3ccccc3)nn(-c3ccccc3)c2N1 (configuration not stated)	30	0	0	0
CCOC(=O)[C@@H]1[C@@H](c2ccccc2)CN2CCN(C(=O)c3ocnc3C)C[C@H]12	-	-	0	0
COCC(C)NC(=O)c1cc2cccnc2n(Cc2ccc(F)cc2)c1=O (configuration not stated)	31	0	0	38
COc1ccc2c3c4n(c2c1)[C@@H](C=C(C)C)OOC(C)(C)C[C@@H]4N1C(=O)[C@@H]2CCCN2C(=O)[C@]1(O)[C@H]3O	0	0	0	0
CC1Oc2cc3c(-c4c(O)cc(O)c5c(O)c6c(cc45)OC(C)C(C)C6=O)c(O)cc(O)c3c(O)c2C(=O)C1C (configuration not stated)	35	90	84	81
C=C/C(=C/C(=O)C[C@H](C)C[C@@H](C)CC[C@H](O)[C@H](C)C(=O)CC(O)[C@H](C)[C@@H](C)OC(=O)C[C@@H](O)C1=C(C)C(=O)OC1=O)CC (some centres not stated)	54	90	89	88
Cc1cccc(CN2C[C@H]3CCc4c(nc(C)[nH]c4=O)[C@H]3C2)n1	0	0	0	0
CCOc1ccc(C2SCC(=O)Nc3c2c(=O)[nH]n3C2CCCCC2)cc1 (configuration not stated)	35	0	0	0
CO/C1=C\C(C)=C\[C@@H](C)[C@@H](O)[C@H](C)C/C(C)=C/C=C/[C@H](OC)[C@@H]([C@@H](C)[C@@H](O)[C@H](C)[C@@]2(O)C[C@@H](OC(=O)/C=C/C(=O)NC3=C(O)CCC3=O)[C@H](C)[C@@H](C(C)C)O2)OC1=O	0	0	0	40
COc1c2c(c(O)c3c1C(=O)c1c(cc(O)c(C)c1O)C3=O)-c1c(cc3c(c1O)C(=O)OC3O)CC2 (configuration not stated)	59	88	89	94
COC1=C(C2=C(OC)C(=O)c3cc4c(c(O)c3C2=O)C(=O)OC(C)C4)C(=O)c2c(cc3c(c2O)C(=O)OC(C)C3)C1=O (configuration not stated)	0	67	64	70
O=C(Nc1nc2ccccc2s1)c1cccn(Cc2cccc(Cl)c2)c1=O	0	0	0	46
CN1C(=O)[C@@]23C[C@]4([C@@]56C[C@]78SS[C@](CO)(C(=O)N7[C@@H]5Nc5ccccc56)N(C)C8=O)c5ccccc5N[C@@H]4N2C(=O)[C@]1(CO)SS3	68	0	0	0
O=C(Nc1nccs1)c1cccn(Cc2ccc(Cl)c(Cl)c2)c1=O	0	0	0	31
Cc1ccc(C2SCC(=O)Nc3c2c(=O)[nH]n3C2CCCCC2)cc1 (configuration not stated)	0	0	0	0
